High-throughput results as filed in PubChem.
BLM inh: inhibitors of human Bloom syndrome helicase BLM; P54132; recombinant BLM DNA unwinding, fluorescence dequenching; Potency, µM (titrated, usually from 56.1 µM), without a hit: at the top dose activity change, negative = inhibition, most hits filed as inhibitors; 0.2% of 350,000 active;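 note: plate controls were vehicle for no effect and no enzyme for full effect; nearly all actives have a fitted effect of over 35% in size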
RECQ1 inh-1: inhibitors of human RECQ1 DNA helicase. RECQ1 DNA unwinding, red fluorescence kinetic read. AID 2549. Potency, µM (titrated, usually from 57.3 µM), without a hit: at the highest dose activity, negative = inhibition, usual class: inhibitors. 0.54% of 240,000 active;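 note: plate controls were vehicle for no effect and no enzyme for full effect; nearly all actives have a fitted effect of over 30% in size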
Target sequence (P46063 whole entry, looked up): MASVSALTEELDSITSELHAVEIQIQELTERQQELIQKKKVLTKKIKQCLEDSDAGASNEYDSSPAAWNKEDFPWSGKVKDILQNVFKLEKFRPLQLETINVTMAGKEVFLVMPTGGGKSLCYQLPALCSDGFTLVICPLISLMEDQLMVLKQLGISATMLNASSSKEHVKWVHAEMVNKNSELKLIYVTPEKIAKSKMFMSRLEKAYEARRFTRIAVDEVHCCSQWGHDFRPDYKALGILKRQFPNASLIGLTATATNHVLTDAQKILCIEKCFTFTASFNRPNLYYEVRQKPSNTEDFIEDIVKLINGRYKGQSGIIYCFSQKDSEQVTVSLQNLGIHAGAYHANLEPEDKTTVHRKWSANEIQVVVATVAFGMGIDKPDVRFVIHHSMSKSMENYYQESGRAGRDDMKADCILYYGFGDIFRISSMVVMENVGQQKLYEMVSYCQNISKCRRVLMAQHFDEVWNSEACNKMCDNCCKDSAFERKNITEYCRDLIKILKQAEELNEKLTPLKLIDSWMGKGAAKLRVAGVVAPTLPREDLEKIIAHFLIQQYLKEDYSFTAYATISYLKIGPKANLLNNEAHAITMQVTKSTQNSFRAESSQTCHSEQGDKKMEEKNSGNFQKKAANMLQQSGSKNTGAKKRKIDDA
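RECQ1T1 50 nM; forked duplex (20 bp + 30-nt ss tails) 200 nM, ATP 2 mM final; pH 8.0, 2 mM MgCl2, 2.5 ug/ml poly(dI-dC); 15 min compound preincubation; discontinuous kinetic read over 2 h at RT.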
GCN5L2 inh: blocks human GCN5L2 histone acetyltransferase. AID 504327. GCN5L2 HAT assay, ThioGlo1 CoA-SH fluorescence. Potency, µM (doses to about 58.9 µM), for inactives: at the highest dose activity change, negative = inhibition, most hits filed as inhibitors. 0.21% of 390,000 active
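GCN5L2 (20nM final) in 50mM HEPES, 0.1mM EDTA pH 7.5, 0.01% Tween-20 was preincubated 15 min at room temperature with compound, then given ThioGlo1 (50uM), H3(1-25) peptide (75uM) and acetyl-CoA (70uM); CoA-thiol fluorescence (Ex340/Em540) was read at 0 and 20 min.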
TDP1 inh: TDP1 (human) enzyme inhibition; Q9NUW8; recombinant TDP1, AlphaScreen DNA substrate cleavage; Potency, µM (highest dose often 130 µM), for the others: at the highest dose activity change, negative = inhibition, usual class: inhibitors; 0.28% of 350,000 active; AID 485290; note: nearly all actives have a fitted effect of over 40% in size
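AlphaScreen read-out: signal falls as enzyme removes the 3' tyrosine-FITC from a 5'-biotinylated DNA oligo (15 nM, 5 min, RT). Enzyme was E. coli-made recombinant Tdp1 at 1 nM, exposed to compound for 15 min beforehand; beads 10 ug/ml, 10 min.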
APE1 inh: inhibitors of human APE1 endonuclease; recombinant APE1, TAMRA/BHQ-2 abasic DNA cleavage fluorescence; Potency, µM (titrated, usually from 65.8 µM), without a hit: at the highest dose activity change, negative = inhibition, most hits filed as inhibitors; 0.35% of 350,000 active; P27695;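 note: plate controls were vehicle for no effect and reference inhibitor for full effect; nearly all actives have a fitted effect of over 55% in size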
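Endonuclease cleavage of a quenched abasic-site DNA duplex (50 nM) by APE1 (0.75 nM) was tracked by TAMRA dequenching. Compounds were preincubated with enzyme 15 min at room temperature; data normalized to buffer-only and DMSO wells plus NSC13755 control.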
RECQ1 inh conf: confirmation of human RECQ1 helicase inhibitors; shares compounds with RECQ1 inh-1; RECQ1 helicase DNA unwinding, fluorescence; Potency, µM (titrated, usually from 229 µM), inactives show top-dose activity change, negative = inhibition, hits mostly inhibitors; 28% of 610 active; AID 2708; note: nearly all actives have a fitted effect of over 45% in size
ADP FP counter: counter-screen for RECQ1 inhibitors: ADP displacement. Potency, µM (highest dose often 228 µM), without a hit: at the top dose activity change, negative = inhibition, actives largely listed as inhibitors. ADP fluorescence polarization displacement counterscreen. 27% of 530 active. shares compounds with RECQ1 inh-1. AID 2711; note: nearly all actives have a fitted effect of over 45% in size
RECQ1 inh-2: RECQ1 helicase inhibition confirmed, round 2; shares compounds with RECQ1 inh-1; 15% of 1,100 active; Potency, µM (series often up to 119 µM), without a hit: at the top dose activity, negative = inhibition, most hits filed as inhibitors; AID 504841; recombinant RECQ1 DNA unwinding, red fluorescence; note: nearly all actives have a fitted effect of over 50% in size
Starred values were filed as active, the others as inactive; [ ] = remark or other dose. An excerpt weighted towards active compounds, which were near 0.87% of everything screened. Calls come from the whole dose curve; as a rule, active = well fitted curve in the direction sought with a large enough effect; inconclusive = small, poorly fitted or top-dose-only effect, or another doubt; inactive = no such curve, though single readings can be large; an effect the other way counts as inactive or inconclusive. Unless noted, % is set by controls: 0 for no effect and ±100 for the full control effect; potency is the fitted concentration of half-maximal effect.

For Cc1ccc(C(c2ccc(C)o2)c2cccc([N+](=O)[O-])c2O)o1 the results were BLM inh -10%, RECQ1 inh-1 inconclusive, GCN5L2 inh -4%, TDP1 inh 10%, APE1 inh 7% and RECQ1 inh-2 inconclusive.
CCOc1cc(C2c3c(-c4ccccc4O)n[nH]c3C(=O)N2CCc2ccccc2)ccc1O (configuration not stated) was read as BLM inh -11%, GCN5L2 inh -8% and TDP1 inh 4%.
Cc1ccc(Cn2c(=S)[nH]c3ccc(N4CCOCC4)cc3c2=O)o1 was read as BLM inh -29%, RECQ1 inh-1 18µM*, GCN5L2 inh inconclusive, APE1 inh inconclusive, RECQ1 inh conf inconclusive and ADP FP counter 50µM*.
CC(=O)c1sc2nc(-c3ccco3)ccc2c1N was read as BLM inh inconclusive, RECQ1 inh-1 3.5µM*, GCN5L2 inh inconclusive, APE1 inh 3.2µM* and RECQ1 inh-2 -21%.
`O=[N+]([O-])c1ccc(NC2CCN(Cc3ccccc3)CC2)c([N+](=O)[O-])c1` gave BLM inh -6%, RECQ1 inh-1 -3%, GCN5L2 inh -2%, TDP1 inh 8% and APE1 inh -3%.
CN=c1scc(-c2cccs2)n1/N=C/c1ccccc1O was read as BLM inh -1%, RECQ1 inh-1 -7%, GCN5L2 inh -13%, TDP1 inh 2% and APE1 inh 3%.
Screening Nc1nc(Cl)nc2c1ncn2[C@@H]1O[C@H](COP(=O)(O)OP(=O)(O)OP(=O)(O)O)[C@H](O)[C@H]1O returned RECQ1 inh-1 -12% and APE1 inh 0%.
O=C(O)CC(SCC(=O)Nc1ccc(S(=O)(=O)N2CCCC2)cc1)C(=O)O (configuration not stated) was read as BLM inh 1%, RECQ1 inh-1 inactive, GCN5L2 inh 3%, TDP1 inh 0%, APE1 inh -7%, RECQ1 inh conf 2% and ADP FP counter -9%.
`Cc1ccc(OCC(=O)NC2CC(C)(C)NC(C)(C)C2)cc1C` gave BLM inh 1%, RECQ1 inh-1 inactive, GCN5L2 inh -16%, TDP1 inh 2% and APE1 inh 1%.
`COc1cccc(=O)c2c(C)n(-c3ccc(C(=O)O)cc3)c(C)c12` gave BLM inh 2%, RECQ1 inh-1 inconclusive, GCN5L2 inh -5%, TDP1 inh inconclusive, APE1 inh inconclusive and RECQ1 inh-2 inconclusive.
For C=CCn1c(SCc2nc3sc(C(=O)O)c(C)c3c(=O)[nH]2)nnc1-c1ccccc1 the results were BLM inh -10%, RECQ1 inh-1 inactive, GCN5L2 inh -5% and APE1 inh 15%.
Screening Cc1ccc(NS(=O)(=O)c2cc3c(cc2N2CCC2)NC(=O)CC3)cc1C returned TDP1 inh 1%.
For NC(=O)c1sc2nc(-c3ccccc3)ccc2c1N the results were BLM inh 1%, GCN5L2 inh -11% and APE1 inh 4%.
Screening CCCCCCN(C(=O)CCCCCN1C(=O)NC(C2CCCCC2)C(C(=O)OCc2ccccc2)=C1C)C(C(=O)NCCCC)c1ccc(OCC(=O)OC)c(C(=O)OC)c1 (configuration not stated) returned BLM inh -15%, RECQ1 inh-1 -2%, TDP1 inh -4% and APE1 inh -2%.
For C[C@@H]1CC2[C@@H]3C[C@H](F)C4=CC(=O)C(Cl)=C[C@]4(C)[C@@]3(F)[C@H](O)C[C@]2(C)[C@@]1(O)C(=O)CO (some centres not stated) the results were BLM inh 0%, GCN5L2 inh -7% and TDP1 inh 6%.
Screening CCC1=NN2C(=N)/C(=C\c3ccc(SCc4ccco4)o3)C(=O)N=C2S1 returned BLM inh inconclusive, RECQ1 inh-1 22µM*, GCN5L2 inh -26%, TDP1 inh -7%, APE1 inh inconclusive and RECQ1 inh-2 -30%.
O=C1ON=C(c2ccccc2)/C1=C/c1ccco1 was read as BLM inh 2%, RECQ1 inh-1 inconclusive, GCN5L2 inh -6%, TDP1 inh 3%, APE1 inh inconclusive and RECQ1 inh-2 -25%.
Screening Cn1cc(-c2nc3cncnc3n(Cc3ccc(F)cc3)c2=O)c2ccccc21 returned BLM inh -2%, RECQ1 inh-1 -7%, GCN5L2 inh -26% and APE1 inh 3%.
Screening N=C1S/C(=C\c2ccc(-c3ccccc3C(=O)O)o2)C(=O)N1c1ccc2c(c1)OCO2 returned BLM inh -20%, RECQ1 inh-1 -2%, GCN5L2 inh -24%, TDP1 inh -8%, APE1 inh inconclusive, RECQ1 inh conf inconclusive and ADP FP counter inconclusive.
`O=C(COC(=O)c1ccc2c(c1Cl)C(=O)c1ccccc1C2=O)NC1CC1` gave BLM inh -11%, RECQ1 inh-1 -27%, GCN5L2 inh -8%, TDP1 inh 1% and APE1 inh inconclusive.
CC(C)OCCCNC(=O)CCCn1c(SCC(N)=O)nc2c(sc3ccccc32)c1=O was read as BLM inh 2%, GCN5L2 inh -7% and TDP1 inh 2%.
Cc1ccccc1NS(=O)(=O)c1cc(C(=O)N2CCc3ccccc3C2)ccc1C was read as BLM inh -7%, RECQ1 inh-1 inconclusive, GCN5L2 inh -11%, TDP1 inh 7%, APE1 inh -4% and RECQ1 inh-2 -8%.
Cc1ccc(S(=O)(=O)N2CCCC(C(=O)Nc3cccnc3)C2)cc1 (configuration not stated) was read as BLM inh -4%, RECQ1 inh-1 -15%, GCN5L2 inh -1%, TDP1 inh -1% and APE1 inh 2%.
